# From PubChem BioAssay AID588592 (Sanford-Burnham Center for Chemical Genomics, 2011)
# The other results are listed elsewhere or left out. Unmarked numbers belong to inactive results. How the calls were made is not given here.
# Assay: fluorescence interference of Apaf-1 activator hits, dose response, artefact control for Apaf-1 activator project (AID 588592)
# Conditions: fluorescence interference counterscreen, Apaf-1 activator assay
row,Structure (SMILES),EC50 [µM]
1,C=C(C)C(=O)Nc1cccc(C2=NOC3(C2)C[C@H](C(N)=O)N(C(=O)C(c2ccccc2)c2ccccc2)C3)c1 (some centres undefined),> 100
2,CCN(CC)CCOc1ccc2c(c1)C(=NNC(=O)c1ccccn1)c1cc(OCCN(CC)CC)ccc1-2,> 100
3,C=CC1=C(C(=O)O)N2C(=O)[C@@H](NC(=O)/C(=N\OCC(=O)O)c3csc(N)n3)[C@H]2SC1,> 100
4,C=CC1=C(C(=O)O)N2C(=O)[C@@H](NC(=O)/C(=N/OCC(=O)O)c3csc(N)n3)[C@H]2SC1,> 100
